Paper PMC10668032, “Altered binding affinity of SIX1-Q177R correlates with enhanced WNT5A and WNT pathway effector expression in Wilms tumor”
The full ranking holds about 33,000 sequences; the median of “e-score” is about -0.053, and the highest 2% start at about 0.38. This is one part of a sample in which the highest values are shown more often than they occur.

molecular target: T1, SIX1 homeodomain (reference allele) (human, UniProt Q15475 108-198); assay: universal protein binding microarray; Universal all-10-mer PBM (8x60K, AMADID 030236), 300 nM GST-tagged protein, Alexa Fluor 488 anti-GST; buffer, salt, pH and temperature not stated (as in Berger); high values mean tight binding; conditions: protein: ivt; tags: N-terminal GST; dsDNA, one strand shown
T1 sequence: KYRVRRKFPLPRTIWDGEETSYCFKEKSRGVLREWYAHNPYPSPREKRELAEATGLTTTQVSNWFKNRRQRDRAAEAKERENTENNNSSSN
Method in brief: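 Binding of GST-tagged homeodomains is given as 8-mer E-scores from the Universal PBM Analysis Suite. The proteins were produced by in vitro transcription/translation, quantified by anti-GST western blot against a recombinant GST standard curve, and applied in duplicate at 300 nM final concentration to universal 'all 10-mer' protein binding microarrays (8×60K format).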

In order of falling binding signal:
1. ACGGATAC  0.454 ± 0.00689 E-score
2. CCGGATAC  0.4414 ± 0.00339 E-score
3. ACGGATCA  0.43 ± 0.0139 E-score
4. GCGGATAC  0.43 ± 0.00572 E-score
5. ACGGATAT  0.4283 ± 0.00251 E-score
6. CCGGATCC  0.424 ± 0.034 E-score
7. CCGGATCG  0.417 ± 0.0468 E-score
8. GAGGGATA  0.412 ± 0.00552 E-score
9. CCGATCCC  0.412 ± 0.0499 E-score
10. TAGGGATA  0.41 ± 0.00754 E-score
11. AACCGATA  0.41 ± 0.00758 E-score
12. ACCCGATA  0.4 ± 0.0453 E-score
13. GAGGGATC  0.397 ± 0.00899 E-score
14. GCGATCCC  0.395 ± 0.0154 E-score
15. ACGGATCC  0.386 ± 0.0442 E-score
16. GCGATCGC  0.378 ± 0.0183 E-score
17. GAGATCCC  0.378 ± 0.0279 E-score
18. GATGGATA  0.3768 ± 0.0011 E-score
19. TACCGATA  0.375 ± 0.0115 E-score
20. CACCGATA  0.374 ± 0.0197 E-score
21. ACCCGATC  0.372 ± 0.0497 E-score
22. ATATGGAT  0.371 ± 0.00838 E-score
23. AAGGGATA  0.37 ± 0.0084 E-score
24. CCGGATAG  0.361 ± 0.0142 E-score
25. AATGGATA  0.354 ± 0.0168 E-score
26. ACGGATCG  0.354 ± 0.0265 E-score
27. CGGATTAA  0.351 ± 0.0739 E-score
28. GCGGATCC  0.348 ± 0.0564 E-score
29. GATCATTA  0.348 ± 0.0458 E-score
30. GCGATCCA  0.345 ± 0.0824 E-score
31. ACGGATAG  0.344 ± 0.0201 E-score
32. ACGATCCC  0.337 ± 0.0613 E-score
33. GATCTGCC  0.334 ± 0.00569 E-score
34. CCAGATCC  0.332 ± 0.0766 E-score
35. GAGATCCA  0.332 ± 0.0213 E-score
36. GCCCGATA  0.33 ± 0.0332 E-score
37. CGAAGATA  0.325 ± 0.0496 E-score
38. ACGGATCT  0.324 ± 0.0553 E-score
39. CCCGATCG  0.323 ± 0.0723 E-score
40. GCGGATAA  0.317 ± 0.0316 E-score
41. CCGATCTC  0.316 ± 0.0192 E-score
42. CACAATAC  0.31 ± 0.0105 E-score
43. GGTGTTAA  0.301 ± 0.0173 E-score
44. CATGGATA  0.3 ± 0.00508 E-score
45. CGGATTAC  0.299 ± 0.00435 E-score
46. ATCCTACC  0.299 ± 0.0201 E-score
47. CCGGATAA  0.299 ± 0.0306 E-score
48. GGCATATA  0.29 ± 0.00948 E-score
49. ACAGATCC  0.288 ± 0.0336 E-score
50. ATAGATGA  0.287 ± 0.0197 E-score
51. ATCGCATA  0.287 ± 0.0238 E-score
52. ATCCGAAC  0.278 ± 0.0321 E-score
53. CCGATCGA  0.264 ± 0.0353 E-score
54. AACCCATA  0.263 ± 0.0634 E-score
55. AGGTAGAT  0.2625 ± 0.00214 E-score
56. CTATAATA  0.259 ± 0.0899 E-score
57. GAGGGGTA  0.257 ± 0.0214 E-score
58. GATCTCGC  0.254 ± 0.0311 E-score
59. ATCCATGC  0.253 ± 0.0158 E-score
60. CCGGATTC  0.249 ± 0.0385 E-score
61. GTTAGATA  0.248 ± 0.0413 E-score
62. AGATAATA  0.245 ± 0.114 E-score
63. AAGATCCC  0.243 ± 0.0194 E-score
64. ATCCGAGC  0.24 ± 0.00809 E-score
65. GATAGTCC  0.24 ± 0.023 E-score
66. ATCAAATA  0.239 ± 0.0859 E-score
67. ATCCCGAC  0.238 ± 0.0448 E-score
68. ATACTACC  0.23 ± 0.0327 E-score
69. GTATTACA  0.227 ± 0.0055 E-score
70. ATACATTA  0.223 ± 0.0139 E-score
71. ATCTGTAC  0.221 ± 0.0203 E-score
72. ACGGATAA  0.216 ± 0.0405 E-score
73. ATCTCGAG  0.215 ± 0.0177 E-score
74. CAGGATTA  0.213 ± 0.0434 E-score
75. CCGATCGC  0.212 ± 0.0392 E-score
76. AAGATCAA  0.201 ± 0.0668 E-score
77. GCGATCGA  0.199 ± 0.0473 E-score
78. AGTCTGAT  0.19 ± 0.0144 E-score
79. ACGGATTC  0.187 ± 0.0297 E-score
80. ACTAGATC  0.181 ± 0.003 E-score
81. ACGGATTG  0.179 ± 0.0302 E-score
82. TAGGGAGA  0.177 ± 0.0683 E-score
83. CGTATTAG  0.174 ± 0.0547 E-score
84. CAGATAGC  0.171 ± 0.0462 E-score
85. GGGATTAC  0.167 ± 0.011 E-score
86. GTACACGA  0.165 ± 0.0933 E-score
87. ATACAGTC  0.163 ± 0.00378 E-score
88. ATCGTGCA  0.16 ± 0.0147 E-score
